# Test results published in PubChem BioAssay AID624413 (The Scripps Research Institute Molecular Screening Center, 2012).
# Screen size: about 1,400 compounds; about 160 (11%) were called active. The list is a sample of the results. Unmarked numbers belong to inactive results. Cut-off read from the data, not from the text of the source: active = inhibition above about 15%; inactive = the rest.
# Assay: viability loss in Jurkat lymphocytes – cell-based, luminescence, high throughput, cytotoxicity control for T. brucei MetRS inhibitor project (AID 624413);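 note: 0% = vehicle and 100% = reference inhibitor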
# Conditions: Jurkat cells viability, ATP luminescence; at 8.3 µM; stronger effect = higher value
row,SMILES,inhibition
1,O=C(Nc1ccc(S(=O)(=O)Nc2ncccn2)cc1)c1cncc(Br)c1,-8.56%
2,S=c1[nH]nc(CSCc2ccc(Cl)cc2Cl)n1-c1ccccc1,7.09%
3,Oc1[nH]c2ccc(Br)cc2c1N=Nc1nn[nH]n1,-3.84%
4,O=C(CC(=O)Nc1ccc(Cl)c(Cl)c1)N/N=C/c1ccc(O)cc1,3.68%
5,O=C(NCC(O)c1nc2ccccc2[nH]1)c1ccc(Br)cc1 (stereo unspecified),1.16%
6,CC(=N\NC(=O)c1cc(Br)ccc1O)/C(=N/O)C(=O)Nc1ccccc1,9.24%
7,CN(C(=O)CSc1nnc(Nc2ccccc2)s1)C1CCS(=O)(=O)C1 (stereo unspecified),3.56%
8,Cc1cc(C)cc(NC(=O)N(C)Cc2ccccc2)c1,-0.98%
9,Cc1ccccc1OCC(=O)NNC(=O)c1ccc(-n2cncn2)c([N+](=O)[O-])c1,5.5%
10,Cc1ccc(O)c(CNc2nc3ccccc3[nH]2)c1,24.5% (active)
11,Cc1c(CN2CCC(CO)(CCOc3ccccc3)CC2)[nH]c2ccc(Cl)cc12,13.6%
12,O=C(Cn1c(NCCO)nc2ccccc21)c1ccc(Cl)cc1Cl,4.95%
13,Cc1ccc(S(=O)(=O)N(C)C)cc1NC(=O)c1ccc(-n2cncn2)c([N+](=O)[O-])c1,-2.08%
14,CCCCCn1nnnc1-c1nc2cc3ccccc3cc2[nH]c1=O,55.2% (active)
15,CC(C)(C)c1ccc(/C=C2\SC(=O)N=C2N)cc1,7.36%
16,CSc1nsc(NC(=O)Nc2ccccc2)n1,10%
17,O=C(OCc1nc2ccccc2[nH]1)C1CCCCC1,-2.05%
18,c1ccc2cc3[nH]c(CN4CCCCC4)nc3cc2c1,-5.35%
19,Cc1ccc(-c2cnc(C(O)c3cc(Cl)cc(Cl)c3)[nH]2)cc1 (stereo unspecified),4.06%
20,O=C(Cc1ccc(S(=O)(=O)N2CCOCC2)s1)Nc1ccc(Br)c(C(F)(F)F)c1,4.25%
21,CC(C)OCCCNc1ncnc2c1[nH]c1ccc(F)cc12,47.3% (active)

row,SMILES,inhibition
1,Cc1ccc(CNC(=O)CSc2nnc3c(n2)[nH]c2ccc(F)cc23)cc1,-1.93%
2,COc1ccc(OCC(O)CNC(=O)Nc2ccc(Cl)cc2)cc1 (stereo unspecified),-6%
3,CCO[C@@H]1OC(C(=O)NCc2nc3ccccc3[nH]2)=C[C@H](C2CCCCC2)[C@H]1CCCO,-0.5%
4,O=C(CSc1nc2ccccc2[nH]1)N/N=C/C=C\c1ccccc1[N+](=O)[O-],0.15%
5,COC(=O)CN1C(=S)N(c2ccccc2)C(=O)C1CC(=O)Nc1ccc(Cl)cc1 (stereo unspecified),-3.1%
6,NS(=O)(=O)c1ccc(CCNC(=O)Nc2ccc(Cl)cc2)cc1,3.2%
7,Fc1ccc(NC(=S)N2CCc3[nH]c4ccccc4c3C2)cc1,-0.86%
8,COc1ccccc1-n1c(SCC(=O)Nc2ccc(Cl)cc2)nc(O)c(Cc2ccccc2)c1=O,-1.69%
9,O=C1CCCN1CCCNc1ncnc2c1[nH]c1ccccc12,-1.7%
10,CN(C(=O)CSc1nnc(-c2c[nH]c3ccccc23)o1)C1CCS(=O)(=O)C1 (stereo unspecified),-7.37%
11,O=C(O)CCn1c(O)c(C=C2N=c3ccccc3=N2)sc1=S,0.39%
12,COc1ccc(NC(=O)C(NC(C)=O)C(=O)NCc2ccccc2Cl)cc1 (stereo unspecified),3.32%
13,CCN1CCCC1CNc1ncnc2c1[nH]c1ccc(F)cc12 (stereo unspecified),-1.19%
14,O=C(Cn1c2[n+](c3ccc(C(F)(F)F)cc31)CCCCC2)Nc1c(F)cccc1F,7.63%
15,Cn1c(CCCOc2ccc(Cl)cc2Cl)n[nH]c1=S,1.8%
16,COc1ccc(-c2[nH]ncc2/C=N/NC(=O)c2cc(Br)ccc2O)c(OC)c1,2%
17,Clc1ccccc1SCc1nc2ccccc2[nH]1,7.62%
18,O=S(=O)(c1ccc(Br)cc1)N1CCC(c2nc3ccccc3[nH]2)CC1,35.4% (active)
19,O=C(O)c1ccc(NS(=O)(=O)c2ccc3c(c2)C(=O)c2cc(S(=O)(=O)Nc4ccc(C(=O)O)cc4)ccc2-3)cc1,-0.7%
20,O=C(NCCN1CCOCC1)c1ccccc1N1C(=O)[C@@H]2Cc3c([nH]c4ccccc34)C(c3cccc(Cl)c3)N2C1=O (stereo partly specified),-0.67%
